The source of these data is ChEMBL document CHEMBL2218924, “A broad activity screen in support of a chemogenomic map for kinase signalling research and drug discovery” (Biochem J, 2013).

Test [1] has as its target Tyrosine-protein kinase SYK (Homo sapiens) (UniProt P43405). As to conditions: at 10 µM.
Test [2] addresses T1, Mitogen-activated protein kinase kinase kinase 7 (Homo sapiens) (UniProt O43318).
T1 sequence (whole entry): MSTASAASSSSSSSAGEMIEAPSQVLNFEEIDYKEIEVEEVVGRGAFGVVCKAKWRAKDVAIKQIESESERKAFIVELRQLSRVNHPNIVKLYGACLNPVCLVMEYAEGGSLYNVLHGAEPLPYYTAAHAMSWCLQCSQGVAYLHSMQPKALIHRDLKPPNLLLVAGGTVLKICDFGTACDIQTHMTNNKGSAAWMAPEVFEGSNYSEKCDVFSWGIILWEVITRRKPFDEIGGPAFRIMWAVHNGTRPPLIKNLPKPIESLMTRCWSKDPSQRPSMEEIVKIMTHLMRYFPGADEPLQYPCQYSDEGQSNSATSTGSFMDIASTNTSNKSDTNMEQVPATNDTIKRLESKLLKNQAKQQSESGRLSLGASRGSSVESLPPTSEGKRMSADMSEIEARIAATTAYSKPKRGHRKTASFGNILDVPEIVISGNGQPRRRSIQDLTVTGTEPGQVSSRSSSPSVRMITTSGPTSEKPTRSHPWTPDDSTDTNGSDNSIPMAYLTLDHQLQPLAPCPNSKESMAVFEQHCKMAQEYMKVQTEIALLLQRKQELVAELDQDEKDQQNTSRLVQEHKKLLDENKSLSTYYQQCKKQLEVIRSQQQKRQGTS
As to conditions: at 1 µM.

The target of test [3] is T1, Mitogen-activated protein kinase kinase kinase 7 (Homo sapiens). As to conditions: at 10 µM.
Test [4] has as its target T2, Serine/threonine-protein kinase TAO1 (Homo sapiens) (UniProt Q7L7X3).
T2 sequence (whole entry): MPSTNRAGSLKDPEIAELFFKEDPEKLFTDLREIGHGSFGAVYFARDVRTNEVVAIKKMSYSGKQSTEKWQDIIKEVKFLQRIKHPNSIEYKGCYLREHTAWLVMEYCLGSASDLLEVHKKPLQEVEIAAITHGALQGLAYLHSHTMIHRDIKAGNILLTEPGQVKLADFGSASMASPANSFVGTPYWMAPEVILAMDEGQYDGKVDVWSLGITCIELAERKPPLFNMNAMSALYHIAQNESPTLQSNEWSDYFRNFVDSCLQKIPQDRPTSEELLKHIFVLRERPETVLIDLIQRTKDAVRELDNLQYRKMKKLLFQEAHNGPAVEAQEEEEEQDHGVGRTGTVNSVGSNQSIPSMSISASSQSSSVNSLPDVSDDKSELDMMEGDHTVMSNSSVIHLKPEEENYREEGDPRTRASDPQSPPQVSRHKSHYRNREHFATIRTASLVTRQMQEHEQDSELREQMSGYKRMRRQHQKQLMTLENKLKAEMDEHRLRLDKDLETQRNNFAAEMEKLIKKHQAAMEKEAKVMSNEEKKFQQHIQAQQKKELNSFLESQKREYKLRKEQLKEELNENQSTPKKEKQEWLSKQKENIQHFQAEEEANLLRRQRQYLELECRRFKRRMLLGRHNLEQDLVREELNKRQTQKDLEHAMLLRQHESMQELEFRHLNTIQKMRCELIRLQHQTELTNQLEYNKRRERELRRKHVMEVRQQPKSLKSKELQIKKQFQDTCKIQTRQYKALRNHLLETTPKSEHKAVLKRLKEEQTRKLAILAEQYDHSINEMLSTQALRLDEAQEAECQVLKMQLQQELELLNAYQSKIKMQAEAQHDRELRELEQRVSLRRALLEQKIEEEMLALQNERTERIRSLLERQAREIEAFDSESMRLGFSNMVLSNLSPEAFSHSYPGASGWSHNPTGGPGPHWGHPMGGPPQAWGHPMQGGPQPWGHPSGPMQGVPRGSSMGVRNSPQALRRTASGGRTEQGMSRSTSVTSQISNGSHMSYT
As to conditions: at 1 µM.

Test [5] concerns the target T2, Serine/threonine-protein kinase TAO1 (Homo sapiens). To be noted: at 10 µM.
The target of test [6] is T3, Serine/threonine-protein kinase TAO2 (Homo sapiens) (UniProt Q9UL54).
T3 sequence (whole entry): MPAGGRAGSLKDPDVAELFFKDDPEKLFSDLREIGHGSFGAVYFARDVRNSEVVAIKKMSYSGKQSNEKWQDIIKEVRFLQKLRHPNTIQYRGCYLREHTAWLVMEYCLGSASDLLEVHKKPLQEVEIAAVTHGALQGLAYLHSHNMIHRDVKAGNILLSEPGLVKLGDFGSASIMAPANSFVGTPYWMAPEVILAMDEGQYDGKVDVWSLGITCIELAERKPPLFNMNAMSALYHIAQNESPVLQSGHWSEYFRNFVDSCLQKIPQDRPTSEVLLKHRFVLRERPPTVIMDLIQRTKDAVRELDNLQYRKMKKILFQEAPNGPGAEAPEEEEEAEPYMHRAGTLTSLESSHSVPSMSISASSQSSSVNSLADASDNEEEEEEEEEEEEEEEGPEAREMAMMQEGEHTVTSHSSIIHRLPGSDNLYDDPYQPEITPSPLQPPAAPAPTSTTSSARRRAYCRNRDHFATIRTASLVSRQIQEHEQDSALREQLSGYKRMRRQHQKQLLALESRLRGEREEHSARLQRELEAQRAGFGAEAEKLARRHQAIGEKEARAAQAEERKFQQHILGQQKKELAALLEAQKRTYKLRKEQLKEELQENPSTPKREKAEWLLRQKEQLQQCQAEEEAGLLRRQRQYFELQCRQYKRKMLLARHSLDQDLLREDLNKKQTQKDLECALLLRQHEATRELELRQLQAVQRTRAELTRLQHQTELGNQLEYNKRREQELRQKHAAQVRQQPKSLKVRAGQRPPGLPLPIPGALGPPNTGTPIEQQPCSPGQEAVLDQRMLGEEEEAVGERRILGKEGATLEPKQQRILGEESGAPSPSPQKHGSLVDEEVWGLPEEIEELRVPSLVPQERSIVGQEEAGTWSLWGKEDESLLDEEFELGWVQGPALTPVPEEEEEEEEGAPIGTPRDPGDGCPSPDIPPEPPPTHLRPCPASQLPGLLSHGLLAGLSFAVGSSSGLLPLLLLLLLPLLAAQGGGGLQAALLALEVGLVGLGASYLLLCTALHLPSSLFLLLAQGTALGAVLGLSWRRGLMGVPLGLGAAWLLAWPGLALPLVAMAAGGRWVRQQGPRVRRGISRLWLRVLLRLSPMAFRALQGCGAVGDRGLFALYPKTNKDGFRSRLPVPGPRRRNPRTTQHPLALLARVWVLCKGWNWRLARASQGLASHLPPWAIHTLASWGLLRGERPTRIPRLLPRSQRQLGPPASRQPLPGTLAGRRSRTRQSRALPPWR
As to conditions: at 1 µM.

The target of test [7] is T3, Serine/threonine-protein kinase TAO2 (Homo sapiens). As to conditions: at 10 µM.
Test [8] has as its target T4, Serine/threonine-protein kinase TAO3 (Homo sapiens) (UniProt Q9H2K8).
T4 sequence (whole entry): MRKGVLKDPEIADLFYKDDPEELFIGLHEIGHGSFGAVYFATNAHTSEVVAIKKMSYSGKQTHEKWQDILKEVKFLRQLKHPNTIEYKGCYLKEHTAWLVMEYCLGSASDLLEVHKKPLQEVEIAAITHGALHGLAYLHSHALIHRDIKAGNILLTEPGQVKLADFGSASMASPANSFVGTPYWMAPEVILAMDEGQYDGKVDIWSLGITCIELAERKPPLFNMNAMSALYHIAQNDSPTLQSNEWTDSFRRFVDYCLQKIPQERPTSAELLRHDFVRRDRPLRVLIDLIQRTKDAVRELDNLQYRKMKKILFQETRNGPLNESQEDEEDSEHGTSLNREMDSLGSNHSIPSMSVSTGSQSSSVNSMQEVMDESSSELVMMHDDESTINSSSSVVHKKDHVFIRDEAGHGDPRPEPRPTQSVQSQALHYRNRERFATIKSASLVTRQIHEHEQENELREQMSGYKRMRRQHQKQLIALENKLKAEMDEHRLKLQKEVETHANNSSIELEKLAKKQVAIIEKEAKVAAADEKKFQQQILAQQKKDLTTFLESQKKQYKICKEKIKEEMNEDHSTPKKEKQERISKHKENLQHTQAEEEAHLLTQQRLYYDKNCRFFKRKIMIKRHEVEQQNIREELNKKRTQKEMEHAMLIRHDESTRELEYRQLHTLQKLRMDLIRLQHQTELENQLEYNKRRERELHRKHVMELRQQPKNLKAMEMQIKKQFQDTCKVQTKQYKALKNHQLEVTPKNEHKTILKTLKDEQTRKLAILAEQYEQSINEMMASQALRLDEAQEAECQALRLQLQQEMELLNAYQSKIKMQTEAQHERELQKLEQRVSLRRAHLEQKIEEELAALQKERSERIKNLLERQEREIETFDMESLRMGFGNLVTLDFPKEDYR
To be noted: at 1 µM.

Test [9] addresses T4, Serine/threonine-protein kinase TAO3 (Homo sapiens). To be noted: at 10 µM.
Test [10] deals with T5, Serine/threonine-protein kinase TBK1 (Homo sapiens) (UniProt Q9UHD2).
T5 sequence (whole entry): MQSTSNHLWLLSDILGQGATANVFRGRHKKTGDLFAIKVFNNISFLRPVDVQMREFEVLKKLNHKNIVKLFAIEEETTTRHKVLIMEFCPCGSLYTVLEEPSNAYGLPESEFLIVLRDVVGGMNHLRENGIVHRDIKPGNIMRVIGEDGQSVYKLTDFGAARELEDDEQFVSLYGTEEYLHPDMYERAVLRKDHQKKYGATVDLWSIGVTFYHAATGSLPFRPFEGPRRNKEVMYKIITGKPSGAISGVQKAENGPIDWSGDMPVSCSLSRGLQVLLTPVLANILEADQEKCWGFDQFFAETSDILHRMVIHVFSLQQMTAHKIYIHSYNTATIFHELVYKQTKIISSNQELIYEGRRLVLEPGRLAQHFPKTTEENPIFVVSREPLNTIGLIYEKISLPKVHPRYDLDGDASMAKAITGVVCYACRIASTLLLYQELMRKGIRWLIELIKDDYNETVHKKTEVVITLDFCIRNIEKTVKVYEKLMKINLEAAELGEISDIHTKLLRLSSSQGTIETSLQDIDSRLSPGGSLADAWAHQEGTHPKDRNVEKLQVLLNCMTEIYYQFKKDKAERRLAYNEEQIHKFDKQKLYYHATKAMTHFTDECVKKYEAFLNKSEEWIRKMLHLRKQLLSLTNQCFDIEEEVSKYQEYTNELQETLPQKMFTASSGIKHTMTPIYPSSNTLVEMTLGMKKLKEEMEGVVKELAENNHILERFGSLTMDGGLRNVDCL
To be noted: at 1 µM.

Consider `CCN(CC)CCCCN1c2ccccc2Oc2ccc(Cl)cc21`, for which the residual activity in test [1] was determined as 93%; in test [2], 97%; in [3], 90%; in [4], 117%; in test [5], 100%; in test [6], 100%. For the same compound, the residual activity in test [7] was 92%; in test [8], 101%; in test [9], 96%; in test [10], 91%.
